The source of these data is PubChem BioAssay (NCATS).

Unmarked numbers belong to inactive results. Results filed as inconclusive are left out. Active and inactive are the calls of the source. The call rests on the fitted dose curve; in most records, active means well fitted curve in the direction sought with a large enough effect; inconclusive means small, poorly fitted or top-dose-only effect, or another doubt; inactive means no such curve, though single readings can be large; an effect the other way counts as inactive or inconclusive.

Experiment [1] addresses Glutathione peroxidase 1 (Homo sapiens) (UniProt P07203). The experiment in a line: Primary qHTS Assay for Inhibitors of Recombinant Selenoprotein Glutathione Peroxidase 1 (GPX1) (AID 1845191). Further: nearly all actives have a fitted effect of over 65% in size. On activity, negative = inhibition: on the % scale 0 is the no-effect control and ±100 the full control effect. The method, boiled down: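 GPX1 10 nM, GR 100 nM, GSH 1 mM, NADPH 0.5 mM, CHP 0.5 mM (final). 30-min cpd preincubation, RT. Ex340/Em450 read t=0, t=15 min.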
A general note: In qHTS, concentration-response curves come from the screen itself.

Experiment [2] addresses Phospholipid hydroperoxide glutathione peroxidase GPX4 (Homo sapiens) (UniProt P36969). The experiment in a line: Primary qHTS Assay for Inhibitors of Recombinant Selenoprotein Glutathione Peroxidase 4 (GPX4) (AID 1845192). Further: nearly all actives have a fitted effect of over 65% in size. On activity change, negative = inhibition: series mostly up to about 50 µM; on the % scale 0 is the no-effect control and ±100 the full control effect. The method, boiled down:
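qHTS, GR-coupled: GPX4 200 nM + cpd 30 min RT → GSH 1 mM, NADPH 0.5 mM, GR 100 nM → CHP 0.5 mM start; fluor 340/450 at t0 and t15 min; no-enzyme wells as control.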

In experiment [3] the target is Luciferin 4-monooxygenase (Photinus pyralis) (UniProt P08659). As to the kind of experiment: Primary firefly luciferase (FLuc) qHTS assay for identification of artifact compounds. (AID 1845220). Further: nearly all actives have a fitted effect of over 60% in size. Further: potency means the concentration at half of the fitted maximal effect.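 On activity change, negative = inhibition: series mostly up to about 54 µM; plate controls were DMSO vehicle for no effect and no enzyme for full effect.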 In outline:
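qHTS, 15 min compound preincubation with substrate (10 uM luciferin, 10 uM ATP) at RT, then 10 nM FLuc; 5 min; luminescence; % inhibition vs no-enzyme/DMSO controls, 4-parameter Hill fit.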

Experiment [4] can be described thus: Primary fluorescence-based thiol-reactive (MSTI) qHTS assay for identification of artifact compounds. (AID 1845221). Further: nearly all actives have a fitted effect of over 65% in size. Further: potency means the concentration at half of the fitted maximal effect. The method, boiled down: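 MSTI probe at 4 uM final in 2% DMSO/PBS pH 7.4; compounds, 1 h at room temperature in dark. Fluorescence Ex/Em 525/598 nm, normalised to Acetyl-MSTI and MSTI, fitted to 4-parameter Hill.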
Experiment [5] has as its system Nanoluciferase (engineered Oplophorus gracilirostris luciferase). The experiment in a line: Primary Nanoluciferase (NLuc) qHTS assay for identification of artifact compounds. (AID 1845222). Further: series mostly up to about 54 µM. The method, boiled down: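 Luminescence read-out of secreted NLuc in S16 cell conditioned medium (1:55); compounds tested with 15 min RT preincubation, then Nano-Glo substrate 1:100, 5 min. % inhibition vs no-enzyme and DMSO controls, 4-parameter Hill fit.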

Experiment [6] is described as follows: Primary redox qHTS assay for identification of artifact compounds. (AID 1845223).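 Further: 0% = DMSO and 100% = reference compound.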 The method, boiled down: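 Redox-cycling detection via DTT (250 uM final) oxidation coupled to Amplex Red (25 uM)/HRP (250 mU/mL) in HBSS. 15 min preincubation plus 30 min after DTT, room temperature. Ex/Em 525/598 nm; 4-parameter Hill fit against DMSO and 10 uM DA3003.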

Sequence of Glutathione peroxidase 1 (Homo sapiens) (P07203 whole entry, looked up): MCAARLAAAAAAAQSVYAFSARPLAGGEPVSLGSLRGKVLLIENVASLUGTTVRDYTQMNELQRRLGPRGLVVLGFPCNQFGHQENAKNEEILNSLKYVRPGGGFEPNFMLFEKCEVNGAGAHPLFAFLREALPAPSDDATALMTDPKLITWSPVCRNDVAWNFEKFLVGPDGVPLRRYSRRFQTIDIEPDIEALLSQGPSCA
Sequence of Phospholipid hydroperoxide glutathione peroxidase GPX4 (Homo sapiens) (P36969 whole entry, looked up): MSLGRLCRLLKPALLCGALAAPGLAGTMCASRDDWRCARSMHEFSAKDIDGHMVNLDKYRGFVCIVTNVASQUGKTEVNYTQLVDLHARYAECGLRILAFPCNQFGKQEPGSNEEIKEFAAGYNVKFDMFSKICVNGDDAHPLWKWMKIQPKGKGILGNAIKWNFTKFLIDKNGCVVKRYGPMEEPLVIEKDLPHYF

As to `Cc1nc2cc(-c3cc(F)cc(C#N)c3)ccc2s1`, the Potency result in experiment [1], in experiment [2], in experiment [3], in experiment [4], in experiment [5] and in experiment [6] was “inactive” throughout.

For the compound `O=C(O)CC1(O)C(=O)Nc2ccccc21` (stereo unspecified), the Potency result in experiment [1], in experiment [2], in experiment [3], in experiment [5] and in experiment [6] was “inactive” each time. For the same compound, in experiment [4], the Potency was 25.1 µM (active).

For `COc1c2cc(c(O)c1OC)CCCCC(O)CCc1ccc(O)c-2c1` (stereo unspecified), the Potency entry in experiment [1], in experiment [2], in experiment [3], in experiment [4], in experiment [5] and in experiment [6] was “inactive” throughout.

On to `COc1cc(C2Oc3c(OC)cc(CCCO)cc3C2CO)ccc1O` (stereo unspecified), for which the Potency entry in experiment [1], in experiment [2], in experiment [3], in experiment [5] and in experiment [6] was “inactive” each time. For the same compound, in experiment [4], the Potency was 13.1 µM (active).

In the case of `C=C1CC[C@H]2[C@@](C)(CCC(OC3OC(CO)C(O)C(O)C3O)[C@@]2(C)CO)C1C(=O)CC1=CCOC1=O` (stereo partly specified), the Potency entry in experiment [1], in experiment [2], in experiment [3], in experiment [5] and in experiment [6] was “inactive” in each case. The Potency in experiment [4] is 3.27 µM (active).

Turning to `COc1cc2c(c(OC)c1O)C(c1ccc(O)cc1)C1C(=O)OC3C(COC(=O)C1=C2)OC(CO)(OC1OC(COC(=O)/C=C/c2ccc(OC4OC(C)C(O)C(O)C4O)cc2)C(O)C(O)C1O)C3O` (stereo unspecified), the Potency result in experiment [1] and in experiment [2] was “inactive” in each case. The activity change, negative = inhibition in experiment [3] was -10.6% [at 11.6 µM]. Further, the Potency in experiment [4] is 4.5 µM (active). In experiment [5], the activity, negative = inhibition is -14.9% [at 11.6 µM]. Further, the redox activity (% of DA3003) in experiment [6] is 0.553% [at 11.5 µM].

Turning to `O=C(OC[C@H]1O[C@H](O[C@H]2CO[C@H](CO)[C@@H](O)[C@@H]2O)[C@H](O)[C@@H](O)[C@H]1O)c1ccccc1`, the Potency result in experiment [1], in experiment [2], in experiment [3], in experiment [4], in experiment [5] and in experiment [6] was “inactive” in each case.

Consider `CC1(C)CC(NC(=O)C(=O)Nc2ccc(Cl)cc2)CC(C)(C)N1`, for which the Potency result in experiment [1], in experiment [2], in experiment [3], in experiment [4], in experiment [5] and in experiment [6] was “inactive” throughout.

As to `C/C=C(/C)C(=O)OC1C2OC2C2(CO2)C2C3OC(=O)C(C)C3CCC12C` (stereo unspecified), the Potency entry in experiment [1], in experiment [2], in experiment [3], in experiment [4], in experiment [5] and in experiment [6] was “inactive” throughout.

Consider `OC[C@H]1O[C@@H](O[C@H]2[C@H](O)[C@@H](CO)O[C@@H](OCc3ccccc3)[C@@H]2O[C@@H]2OC[C@](O)(CO)[C@H]2O)[C@H](O)[C@@H](O)[C@@H]1O`, for which the Potency result in experiment [1], in experiment [2], in experiment [3], in experiment [4], in experiment [5] and in experiment [6] was “inactive” throughout.

With `CC1=C2C(=O)C=C(CO)C2C2OC(=O)C(CS(=O)(=O)O)C2C(OC(=O)Cc2ccc(O)cc2)C1` (stereo unspecified), the Potency result in experiment [1], in experiment [2], in experiment [3], in experiment [5] and in experiment [6] was “inactive” each time. In experiment [4], the Potency was 3.67 µM (active).

With `CCC1(O)CC2c3cc(OC)c(OC)cc3CCN2CC1CC(C)C` (stereo unspecified), the Potency result in experiment [1], in experiment [2], in experiment [3], in experiment [4], in experiment [5] and in experiment [6] was “inactive” throughout.

Consider `c1ccc2c(Nc3nnc(-c4ccncc4)s3)cccc2c1`, for which the Potency result in experiment [1], in experiment [2], in experiment [4], in experiment [5] and in experiment [6] was “inactive” throughout. The Potency in experiment [3] was 7.57 µM (active).

`CC(C)(CC(=O)N1CCCC1)NCC(=O)N1C[C@@H](F)C[C@H]1C#N`: the Potency entry in experiment [1], in experiment [2], in experiment [3], in experiment [4], in experiment [5] and in experiment [6] was “inactive” in each case.

`CC1(C)CC2C(O)C3=C(CC(C)(O)C2C1)C(=O)OC3` (stereo unspecified): the Potency entry in experiment [1], in experiment [2], in experiment [3], in experiment [4], in experiment [5] and in experiment [6] was “inactive” each time.

Take `C/C=C/C=C/C(=O)OC1CC/C=C/C(O)C(O)C(CCC)OC1=O` (stereo unspecified): the Potency result in experiment [1], in experiment [2], in experiment [3], in experiment [4], in experiment [5] and in experiment [6] was “inactive” throughout.

In the case of `C[C@@H]1C(=O)O[C@H](C)[C@H]1C[C@@H](O)[C@](C)(O)[C@H]1CC[C@@]2(O)C3=CC(=O)[C@@H]4C[C@@H](O)[C@@H](O)C[C@]4(C)C3CC[C@]12C` (stereo partly specified), the Potency entry in experiment [1], in experiment [2], in experiment [3], in experiment [4], in experiment [5] and in experiment [6] was “inactive” each time.

Consider `CCCN(CCN1CCN(c2ccccc2OC)CC1)C1CCc2ncsc2C1` (stereo unspecified), for which the Potency result in experiment [1], in experiment [2], in experiment [3], in experiment [4], in experiment [5] and in experiment [6] was “inactive” throughout.

Turning to `COc1cc(C(C)=O)ccc1O[C@@H]1O[C@H](CO[C@@H]2OC[C@@H](O)[C@H](O)[C@H]2O)[C@@H](O)[C@H](O)[C@H]1O`, the Potency entry in experiment [1], in experiment [2], in experiment [3], in experiment [4], in experiment [5] and in experiment [6] was “inactive” in each case.

On to `Cc1ncc(Cl)cc1NCc1ccc(C(=O)NC(CC2CCCC2)C(=O)NC2CC2)s1` (stereo unspecified), for which the Potency entry in experiment [1], in experiment [2], in experiment [3], in experiment [4], in experiment [5] and in experiment [6] was “inactive” throughout.

Turning to `COC(=O)C1=CO[C@@H](O[C@@H]2O[C@H](CO)[C@@H](O)[C@H](O)[C@H]2O)[C@@H]2[C@@H](CO)[C@@H](O)C(O)[C@H]12` (stereo partly specified), the Potency result in experiment [1], in experiment [2], in experiment [3], in experiment [4], in experiment [5] and in experiment [6] was “inactive” throughout.
